Over roughly 25,000 sequences, “ln(normalized median fluorescence intensity)” has its median near 9.3; the highest 2% begin near 10. The full list was thinned out, with the highest values kept by preference.

This experiment concerns PF3D7_0420300 AP2 domain 1 (GST-tagged). Put plainly: gcPBM binding intensity (ln(normalized median fluorescence intensity)); higher = stronger DNA binding. The method, boiled down:
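GST-fused DNA-binding domains of P. falciparum, expressed in E. coli, were applied at about 25 μg on average for 1 h to an Agilent 4 × 180k array of primer-extended double-stranded 36-bp intergenic genomic probes and negative controls. Binding intensity is the highest Masliner-normalised natural-log median intensity across replicate spots of either probe orientation, measured with Alexa488 anti-GST antibody and a 488 nm scan.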
For “TTGTTAATAAAAATATTGGAAAGTTTATAAAATTTT [CACACA_negctrl_site1487]”, the “gcPBM binding intensity (ln)” value worked out at 8.9.
For the sequence “GCACAAATATATATATATATATATATATATATATAT [GTGCAC_negctrl_site661]”, the “gcPBM binding intensity (ln)” value came out at 9.06.
“TATATATTATATATATGTACTTATTCATATATATAA [XGTACX_site3860]”: the “gcPBM binding intensity (ln)” value is 9.06.
Turning to “TAAAAGGATACATATACACACATATATATATATATA [CACACA_site2791]”, the “gcPBM binding intensity (ln)” value was found to be 9.32.
On to “CATACACAGAAACACACACACATATATATATATATA [CACACA_site4519]”, for which the “gcPBM binding intensity (ln)” value was 9.79.
On to “CATATAAAAATATGCACACACAGGAATACAAACATA [CACACA_site684]”, for which the “gcPBM binding intensity (ln)” value amounted to 10.2.
Regarding “ATATCTTATGTTATCACACACACACGCACAAAACAG [CACACA_site6800]”, the “gcPBM binding intensity (ln)” value amounted to 10.2.
As for “TAAATATATATATACACACACACCAAAGCAATAGAT [CACACA_site2940]”, the “gcPBM binding intensity (ln)” value came out at 10.3.
On to “CATATTTGTGGACACACACACATATTTATATATATA [CACACA_site5887]”, for which the “gcPBM binding intensity (ln)” value was determined as 9.75.
Consider “GGAACTTATTTTTATACACACATATGTGCATATTAT [CACACA_site629]”, for which the “gcPBM binding intensity (ln)” value came out at 9.68.
For “ACCGTGGGAGGACACACACACACACGCACATATATA [CACACA_site6289]” the value was 10.3; for “TTAATATAAGCAAATACACACACACCGATATATATA [CACACA_site9269]”, 10.2.
Turning to “ATGGTAGTGATTAAAAGTACACGTAATTGTAAAAAT [XGTACX_site387]”, the “gcPBM binding intensity (ln)” value came to 9.45.
As to “AAAAAAAAAAAAAACACACACATACACCCAAAAATG [CACACA_site4223]”, the “gcPBM binding intensity (ln)” value was 9.84.
As to “AAAAAAATAAGACACACACACAAAAAAATAAAAATA [CACACA_site6357]”, the “gcPBM binding intensity (ln)” value is 10.1.
For “ACCATATAAATAAACACACACACACGGATATAAATA [CACACA_site7157]” the value was 10.1; for “CGCGCACCCAGACACACACACACACCCATATATATA [CACACA_site2203]”, 10.2.
In the case of “ATGTATATGTCTATATGTACTTATATTTTATTTTTT [XGTACX_site5902]”, the “gcPBM binding intensity (ln)” value turned out to be 9.37.
Take “ATTGGGTTCATCAGCACACACAACATCATGTAATAA [CACACA_site5093]”: the “gcPBM binding intensity (ln)” value turned out to be 9.5.
“GGGGGGAGGGTGAATACACACGTAATAATCATAAAC [CACACA_site8502]”: the “gcPBM binding intensity (ln)” value came to 10.3.
Under “AAAAAAAAAAAACACACACACACATACAAAATATAT [CACACA_site1448]” stands 10.3; under “AAAAAAAAAAAACACACACACACACTAATATATAAA [CACACA_site8302]”, 10.2.
For the sequence “AATATAAACAAACACACACACATATATATATATATT [CACACA_site5592]”, the “gcPBM binding intensity (ln)” value was 10.1.
Regarding “CATATACACGAACACACACACACACGCACAAAAAAA [CACACA_site6376]”, the “gcPBM binding intensity (ln)” value is 10.2.
“CATACATACAGACACACACACATATAAATACATACA [CACACA_site6533]”: the “gcPBM binding intensity (ln)” value was found to be 10.
For “AATATATATATATATACACACACACCGATATATATA [CACACA_site8158]”, the “gcPBM binding intensity (ln)” value worked out at 10.1.
Under “AAAAAAAACATACATACACACACATAAATATATATA [CACACA_site8864]” stands 10.3.
Under “TAAATATATTTATACACACACACCAAAGCAATAGAT [CACACA_site7393]” stands 10.3; under “AATACTTACCAAAATACACACACACCCAAAATATAT [CACACA_site8559]”, 10.1.
Consider “TACATTTAAAAAAAAACACACATATATATATATATA [CACACA_site2535]”, for which the “gcPBM binding intensity (ln)” value worked out at 8.99.
Consider “CATACACCCATACATACACACATACATACACCCATA [CACACA_site5124]”, for which the “gcPBM binding intensity (ln)” value is 9.78.
Take “CACACCCACCAACACACACACAAAAAAAAAAAGAAA [CACACA_site500]”: the “gcPBM binding intensity (ln)” value worked out at 9.59.
Regarding “ATATTTCATCTAGCTACACACATATAATAAATTATT [CACACA_site4094]”, the “gcPBM binding intensity (ln)” value came to 9.53.
Take “GAATATTAAACAAACACACACACATATATATATATA [CACACA_site3382]”: the “gcPBM binding intensity (ln)” value worked out at 9.78.
For the sequence “TATAAAAATATATGCACACAAATAAAAAATTATATA [CACACA_site3629]”, the “gcPBM binding intensity (ln)” value turned out to be 9.44.
With “TGCAAGGAACAACACACACACACATAAATGTATATA [CACACA_site8149]”, the “gcPBM binding intensity (ln)” value was 10.2.
For “AAAAAAAACGGACACACACACATAAATATATATAAA [CACACA_site4260]” the value was 10.3.
Under “ATAATATGAAATATAACACACATATATAAAAACATT [CACACA_site866]” stands 9.72; under “TTTTTTTTTTTTTTTTTTTTACCCCTTTTTCAAAAA [CACACA_negctrl_site1524]”, 8.39.
Under “AAAGCACCCAGGCACACACACAAAGGAAAAGAAAAA [CACACA_site232]” stands 9.83; under “ATTTAGAAAAAATATACACACAGCCTAAACATGCAT [CACACA_site4067]”, 9.64; under “TTAATACATTAAATATGTACTTATATATCTCAACTA [XGTACX_site3997]”, 9.11.
“CATACACGCGGACACACACACACACGCATATATAAC [CACACA_site6427]”: the “gcPBM binding intensity (ln)” value amounted to 10.4.
Under “AAATAGATAAACTAAACACACAAAAAAAAAAAAAAT [CACACA_site1179]” stands 9.84; under “TATGCAAGGAACCACACACACACACGGAAATGTATA [CACACA_site6490]”, 10.2.
For “TATATAAAGAAACACACACACACCTTATAATTATTA [CACACA_site4062]”, the “gcPBM binding intensity (ln)” value stood at 10.
